Screening results deposited in PubChem by National Center for Advancing Translational Sciences (NCATS).
Sm TGR block – qHTS Assay for the Inhibitors of Schistosoma Mansoni Peroxiredoxins; Schistosoma mansoni thioredoxin glutathione reductase (TGR), Q962Y6; purified TGR, DTNB reduction, TNB absorbance 405 nm; Potency, µM (highest dose often 114 µM), without a hit: at the top dose activity change, negative = inhibition, usual class: inhibitors; 3% of 360,000 active; further: potency means the concentration at half of the fitted maximal effect; on the % scale 0 is the no-effect control and ±100 the full control effect; nearly all actives have a fitted effect of over 60% in size
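Kinetic colorimetric format: TGR-catalysed, NADPH-driven DTNB reduction monitored via TNB absorbance. Enzyme dispensed at 20 nM; compound exposure 15 min at room temperature before reaction start.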
Pf growth 48h – Primary qHTS for delayed death inhibitors of the malarial parasite plastid, 48 hour incubation; 5.9% of 310,000 active; P. falciparum luciferase growth in erythrocytes, 48 h; Potency, µM (titrated, usually from 28.7 µM), for inactives: top-dose activity change, negative = inhibition, hits mostly inhibitors; further: potency means the concentration at half of the fitted maximal effect; on the % scale 0 is the no-effect control and ±100 the full control effect
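Erythrocytes infected with P. falciparum carrying an integrated firefly luciferase reporter (2% hematocrit, 0.1% parasitemia final) were exposed to compounds in RPMI 1640 with 0.5% Albumax at 37 C, 5% CO2. Growth inhibition was scored as reduced luminescence.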
HCMV antiviral – qHTS Assay for inhibitors of the human cytomegalovirus (HCMV). HFF cells, HCMV-luciferase reporter, 72 h; stronger effect = lower value. activity change, negative = inhibition, % at 57.5 µM. 4.5% of 410,000 active; in the data active means activity change below about -60%; inconclusive means no clear call, values can overlap the other calls; inactive means above about -39%; further: on the % scale 0 is the no-effect control and ±100 the full control effect
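HFF cells seeded 16 h at 37C, treated with compounds, infected with luciferase-reporter HCMV at MOI 1 PFU/cell; luciferase read at 72 h post infection, normalized to buffer-only and Salinomycin controls.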
SARS PLpro yeast – qHTS of Yeast-based Assay for SARS-CoV PLP; AID 485353, 2010; Potency, µM (doses to about 32.9 µM), for the others: at the top dose activity, positive = growth rescue, usual class: activators; 0.19% of 330,000 active; S. cerevisiae expressing SARS-CoV PLpro, growth rescue; calls by dose curve; further: potency means the concentration at half of the fitted maximal effect; 0% is about no effect; nearly all actives have a fitted effect of over 55% in size
Pf growth 96h – Primary qHTS for delayed death inhibitors of the malarial parasite plastid, 96 hour incubation; P. falciparum luciferase reporter growth, 96 h; Potency, µM (titrated, usually from 28.7 µM), inactives show at the top dose activity change, negative = inhibition, most hits filed as inhibitors; 6.9% of 320,000 active; further: potency means the concentration at half of the fitted maximal effect; on the % scale 0 is the no-effect control and ±100 the full control effect
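96 h incubation, 37 C, 5% CO2, of luciferase-reporter P. falciparum-infected RBCs (2% hematocrit, 0.05% parasitemia final) with test compounds; endpoint luminescence.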
HCV inh – qHTS Assay for Inhibitors of Hepatitis C Virus (HCV). Huh7.5.1 HCVcc-Cre infection, luciferase reporter, 44 h. Potency, µM (highest dose often 41.8 µM), for inactives: at the top dose activity change, negative = inhibition, usual class: inhibitors. 3.4% of 340,000 active. AID 651820, 2012; further: potency means the concentration at half of the fitted maximal effect; on the % scale 0 is the no-effect control and ±100 the full control effect
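Cells (1,000/well) were plated 4 h before compound, then infected with HCVcc-Cre virus (~0.5 moi). After 44 h further culture, infection was read as luciferase luminescence following a 15 min substrate incubation at room temperature.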
The depositor's hits bear a star; ? = inconclusive; · = not tested or not shown; [ ] = another dose, or the depositor's remark. Sampled rows, rich in hits. Any-hit rate of the full collection: about 15%. Unless noted, the call rests on the fitted dose curve; in most records, active means well fitted curve in the direction sought with a large enough effect; inconclusive means small, poorly fitted or top-dose-only effect, or another doubt; inactive means no such curve, though single readings can be large; an effect the other way counts as inactive or inconclusive.

SMILES | Sm TGR block | Pf growth 48h | HCMV antiviral | SARS PLpro yeast | Pf growth 96h | HCV inh
CC(=O)n1c2ccccc2c2ccccc21 | 9.5% | 9.1% | 9.6 | -7.5% | 40.8% | ?
COc1ccc(N(CC(=O)NCc2ccc(Cl)cc2)S(=O)(=O)c2c(C)noc2C)cc1 | 2.2% | ? | ? | 0.4% | 8.28µM* | -24.7%
Cc1ccc(N(CC(=O)NC2CCCCC2C)S(=O)(=O)c2c(C)noc2C)cc1 (configuration not stated) | -6.1% | ? | 16.1 | 3.4% | 9.28µM* | 16.9%
O=C1Nc2cc(C(=O)NCCCN3CCCC3)ccc2S/C1=C/c1ccccc1F | 11.4% | ? | -36.9 | -3.4% | 13.1µM* | ?
CN(Cc1ccco1)C(=O)c1ccc(CNS(=O)(=O)c2ccc3c(c2)C(C)(C)C(=O)N3C)cc1 | -23.1% | -20.3% | -19.1 | 6.0% | -10.0% | -13.1%
CCc1ccc(NC(=O)CN(c2ccc3c(c2)OCO3)S(=O)(=O)c2c(C)noc2C)cc1 | 0.0% | · | -70.8* | 3.1% | 20.2% | 1.4%
CCOc1ccc(N(CC(=O)Nc2ccc(OC)cc2)C2=NC3CS(=O)(=O)CC3S2)cc1 (configuration not stated) | 1.5% | 5.9% | -5.5 | -0.6% | 13.1µM* | 16.7%
COc1ccc(C(=O)OCC(=O)NC(=O)NC2CCCC2)c(O)c1 | 23.7% | -4.3% | 54.8 | -1.9% | 10.2% | 12.7%
Cc1[nH]c2ccc(F)cc2c(=O)c1SC(F)(F)C(F)F | 2.5% | 13.1µM* | -8.5 | -1.3% | -15.0% | ?
Cc1nn2c(=O)cc(COC(=O)c3ccccc3NC(=O)c3cccs3)nc2s1 | -6.1% | · | 35.6 | · | · | ·
COc1ccc(-c2nc(CS(=O)(=O)CC(=O)NCc3ccccc3OC)c(C)o2)cc1 | ? | 25.5% | -16.3 | 21.0% | -26.9% | 0.1%
CCN1CCN(C(=O)C(C)Sc2nc3nc(C)cc(C)n3n2)CC1 (configuration not stated) | · | · | 24.0 | 0.2% | · | 1.8%
CCCCNC(=O)Cn1c(=O)n(C)c2ccccc21 | 5.5% | 17.2% | 0.9 | 19.4% | 7.38µM* | 16.8%
CCC(C)(C)n1nnnc1C(c1cc2cc(C)ccc2[nH]c1=O)N1CCCc2ccccc21 (configuration not stated) | ? | · | -13.8 | -9.6% | ? | -2.4%
COc1ccc(CCCc2nnc(SCC(=O)Nc3nc(C)cs3)n2C)cc1 | 6.7% | 10.4µM* | 2.7 | 0.7% | · | -3.2%
Cc1ccc(S(=O)(=O)N2CCC(C(=O)OCC(=O)Nc3cc(S(C)(=O)=O)ccc3Cl)CC2)cc1C | 10.6% | 7.8% | ? | 2.5% | 2.2% | 9.3%
Cc1ccc(CSc2nnc(SCC(=O)N/N=C/c3ccc(C(=O)O)cc3)s2)cc1 | -7.5% | 154.5% | -66.2* | 1.7% | 142.4% | 11.5%
O=C(NNC(=S)NC(=O)C12CC3CC(CC(C3)C1)C2)c1ccncc1 | 0.0% | 3.29µM* | ? | -35.1% | 3.29µM* | -19.3%
COCCN(Cc1nc2ccccc2c(=O)[nH]1)C(=O)COc1cccc(C(C)=O)c1 | 5.8% | ? | 4.1 | 2.1% | ? | 6.3%
COc1ccc(/C(C)=N/NC(=O)c2ccc(N(C)C)cc2)cc1 | -1.6% | ? | 16.2 | -17.4% | 0.586µM* | -10.4%
O=c1c(NCCc2ccccc2)c(-c2ccccc2)c1=O | -6.4% | 2.08µM* | -14.9 | 1.6% | -15.8% | -15.1%
COc1ccc(N2CC(NC(=O)C3CC3)CC2=O)cc1 (configuration not stated) | 0.5% | · | 4.8 | · | · | ·
Cc1ccc(N/C(N)=N/c2nc(C)cc(C)n2)cc1 | 0.0% | ? | -4.0 | 11.8% | 32.7% | 10.5%
COc1ccc2c(c1)CC/C(=C\Nc1ccc3c(c1)OCO3)C2=O | 6.31µM* | 3.6% | -7.8 | -27.1% | · | 7.08µM*
OCc1nc2ccccc2n1Cc1c(F)cccc1Cl | -2.3% | -2.0% | -23.3 | -1.1% | 1.8% | 2.1%
SMILES | Sm TGR block | Pf growth 48h | HCMV antiviral | SARS PLpro yeast | Pf growth 96h | HCV inh
CCn1cc(C(=O)O)c(=O)c2cc(F)c(N3CCN(C(=S)Nc4ccccc4OC)CC3)cc21 | -28.9% | ? | -37.8 | -0.1% | -9.3% | 1.1%
COc1ccc(-c2n[nH]c(=S)n2-c2cc(OC)ccc2OC)cc1 | 6.4% | -3.3% | -11.9 | 0.0% | ? | 3.4%
O=C(COc1ccc2c(-c3ccccc3)cc(=O)oc2c1)Nc1ccc(CN2CCOCC2)cc1 | -9.2% | -10.0% | -32.8 | -2.6% | ? | ?
Cc1nc(-c2ccc(C)c(S(=O)(=O)N3CCC(C(=O)NCc4ccc(Cl)cc4)CC3)c2)no1 | -1.2% | · | 4.4 | · | · | ·
O=C(/C=C/c1cccc([N+](=O)[O-])c1)NCCSc1ccccc1 | 0.4% | ? | 61.3 | -29.5% | 10.4µM* | -14.3%
CCOC(=O)C1CCCN(C(=S)Nc2ccc(OC)cc2)C1 (configuration not stated) | 0.4% | 5.4% | -67.0* | 8.8% | 22.4% | 4.9%
CCOc1ccc(C(=O)Nc2ccccc2C(=O)OCc2cc(=O)n3nc(C4CC4)sc3n2)cc1 | -5.1% | · | 15.2 | · | · | ·
Nc1ccn([C@@H]2O[C@H](CO)[C@@H](O)[C@H]2O)c(=O)n1 | · | · | 40.1 | · | · | 20.4%
CN1C(=O)c2ccccc2Sc2ccc(NC(=O)c3ccc(C(F)(F)F)cc3)cc21 | 0.5% | · | -12.3 | · | · | ·
CCOc1ccccc1NC(=O)CN1C(=O)COc2ccc(S(=O)(=O)NC3CCCC3)cc21 | -9.8% | · | -1.9 | · | · | ·
CS(=O)(=O)c1ccc2nc(NC(=O)CCNC(=O)c3ccccc3Cl)sc2c1 | 0.7% | 10.4µM* | 5.8 | -2.3% | -104.3% | -3.6%
O=C1C=C(NNC(=O)c2ccccc2Br)CCC1 | -1.7% | 13.7% | -62.3* | 14.4% | -7.8% | 1.9%
S=c1[nH]nc(-c2cc(-c3ccccc3)n[nH]2)n1/N=C/C(Br)=C/c1ccccc1 | ? | 5.22µM* | -100.1* | -5.9% | 9.28µM* | ?
CC(=O)N1C(=O)N(C(C)=O)C2C1N(C)C(=O)N2C(C)=O (configuration not stated) | -1.0% | 21.0% | -4.7 | 0.2% | -4.5% | 7.6%
O=C(O)c1cc(NCc2ccc3c(c2)OCO3)ccc1N1CCOCC1 | 7.2% | 0.7% | 18.8 | -4.9% | · | 2.7%
CCOC(=O)c1c(-c2ccccc2)csc1NC(=O)CCN1C(=O)c2ccccc2C1=O | -1.0% | 12.4% | 22.9 | 12.3% | 2.62µM* | ?
CCCCN(CCO)c1ncnc2sc(-c3ccccc3)cc12 | -3.0% | · | 14.8 | -3.7% | -2.9% | 17.8µM*
